The values that follow come from PubChem BioAssay (NCI).

SMILES strings stand for the structures. Compounds without any hit were thinned out: in the full panel of roughly 83,000, 20% have a hit.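 Testing used 96-well plates and a 48-hour single-concentration exposure. Example: -40 means 40% of the starting cells died.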 Values without a mark were called inactive. The source made the active and inactive calls. The calls were made as follows: active = growth percent below 10; inactive = the rest.

Among the test systems are SR leukemia; RPMI-8226 leukemia; OVCAR-5 ovarian; OVCAR-4 ovarian; SK-OV-3 ovarian; IGROV1 ovarian; OVCAR-3 ovarian; HS 578T breast; NCI/ADR-RES ovarian; T-47D breast; MDA-MB-435 melanoma; SW-620 colon; MCF7 breast; HCT-116 colon; HCC-2998 colon; KM12 colon; OVCAR-8 ovarian; BT-549 breast.
Assay in all cases: NCI-60 one-dose screen, 48 h (100 = growth as untreated, 0 = no growth, -100 = all killed)
Holding throughout (details): 10 µM unless noted

As for `O=C(O)c1cn(C2CC2)c2cc(N3CCN(C(=O)CN4C(=O)CSC4=O)CC3)c(F)cc2c1=O`, the growth in the assay with SR leukemia is 99.3%; in the assay on RPMI-8226 leukemia, 126%; in the assay on OVCAR-5 ovarian it was 99%; with OVCAR-4 ovarian, 86.4%; with SK-OV-3 ovarian, 113%; with IGROV1 ovarian it was 82.6%. Further, the growth with OVCAR-3 ovarian is 108%; with HS 578T breast, 97.7%; with NCI/ADR-RES ovarian, 108%; in the assay on T-47D breast, 106%; in the assay with MDA-MB-435 melanoma, 98.6%; with SW-620 colon it was 100%. In addition, the growth with MCF7 breast was 98.8%; in the assay on HCT-116 colon, 98.8%; in the assay on HCC-2998 colon, 115%; with KM12 colon, 101%.

For the compound `C=C(C=O)[C@@H]1CC[C@]2(CO)CC[C@]3(C)[C@H](CC[C@@H]4[C@@]5(C)CCCNC(C)(C)[C@@H]5CC[C@]43C)[C@@H]12`, the growth in the assay on SR leukemia was 3.73% (active); in the assay on OVCAR-8 ovarian it was 50.8%; in the assay with OVCAR-5 ovarian, 88.7%; in the assay on OVCAR-4 ovarian it was 87%; with SK-OV-3 ovarian, 104%; with IGROV1 ovarian it was 52.8%. The growth with OVCAR-3 ovarian was 3.49% (active); in the assay on HS 578T breast, 71.8%; with NCI/ADR-RES ovarian it was 65.3%; with T-47D breast, 13.3%; in the assay with BT-549 breast, 74.3%; in the assay on MDA-MB-435 melanoma, 76.3%. The growth in the assay on SW-620 colon was 1.41% (active); with MCF7 breast it was 12.7%; with HCT-116 colon it was -63.8% (active); with HCC-2998 colon it was -65.7% (active); in the assay on KM12 colon it was 1.61% (active).

On to `CCNC(=O)N1CCc2cc(OC)c(OCCc3ccc(OC)cc3)cc2C1c1ccc([N+](=O)[O-])cc1C` (configuration not stated), for which the growth in the assay on SR leukemia was 8.11% (active); in the assay with RPMI-8226 leukemia, 20.7%; in the assay with OVCAR-5 ovarian it was 40.4%; in the assay on OVCAR-4 ovarian, 54%; in the assay with SK-OV-3 ovarian, 51.4%; in the assay on IGROV1 ovarian, 24.9%. In addition, the growth was 0.838% (active) in the assay with HS 578T breast; 12.2% in the assay on NCI/ADR-RES ovarian; 53% with T-47D breast; 20.1% in the assay on BT-549 breast; 14.5% in the assay on MDA-MB-435 melanoma; 23.8% in the assay on SW-620 colon. Moreover, the growth is 18.4% in the assay on MCF7 breast, 8.8% (active) with HCT-116 colon, 14.5% with HCC-2998 colon and 18.6% in the assay with KM12 colon.

For `COc1ccc2c(c1)c(CC(=O)[Se]CCC#N)c(C)n2C(=O)c1ccc(Cl)cc1`, the growth with SR leukemia is 4.36% (active); in the assay on OVCAR-8 ovarian, 6.32% (active); with OVCAR-5 ovarian, 29%; in the assay on OVCAR-4 ovarian, 31.6%; with SK-OV-3 ovarian, 22.3%; in the assay on IGROV1 ovarian, -55.6% (active). Besides, the growth was -30.7% (active) in the assay with OVCAR-3 ovarian; -14.2% (active) in the assay on HS 578T breast; -1.67% (active) in the assay with NCI/ADR-RES ovarian; 66.7% in the assay with T-47D breast; -59.8% (active) in the assay on BT-549 breast; -13.4% (active) in the assay on MDA-MB-435 melanoma. Also, the growth was 2.84% (active) in the assay on SW-620 colon; 2.34% (active) in the assay with MCF7 breast; -16.9% (active) in the assay on HCT-116 colon; 75.6% with HCC-2998 colon; 26.5% with KM12 colon.

As to `CS(=O)(=O)Nc1cc(-c2ccc3ncc(C#N)c(NCc4ccccc4)c3c2)cnc1Cl`, the growth was -18.9% (active) with SR leukemia; -35.3% (active) in the assay on RPMI-8226 leukemia; 3.75% (active) in the assay on OVCAR-5 ovarian; -6.69% (active) with OVCAR-4 ovarian; -15% (active) with SK-OV-3 ovarian; -17.4% (active) in the assay on IGROV1 ovarian. In addition, the growth was -5.17% (active) with OVCAR-3 ovarian; -21.2% (active) with HS 578T breast; 24.5% in the assay with NCI/ADR-RES ovarian; 0.176% (active) in the assay with T-47D breast; -6.33% (active) in the assay with MDA-MB-435 melanoma; 4.13% (active) in the assay on SW-620 colon. Besides, the growth in the assay with MCF7 breast was 6.39% (active); in the assay with HCT-116 colon, 4.12% (active); in the assay with HCC-2998 colon it was 4.93% (active); in the assay on KM12 colon it was 8.53% (active).

As to `O=C1/C(=C/C=C/c2ccco2)SC(=S)N1C1CCCCC1`, the growth with SR leukemia was 82.2%; with RPMI-8226 leukemia, 100%; in the assay on OVCAR-5 ovarian, 94%; with OVCAR-4 ovarian it was 95.3%; with SK-OV-3 ovarian, 104%; with IGROV1 ovarian, 101%. Further, the growth in the assay with HS 578T breast was 101%; in the assay with NCI/ADR-RES ovarian it was 99%; with T-47D breast, 68.8%; in the assay with BT-549 breast, 111%; in the assay on MDA-MB-435 melanoma, 85.3%; in the assay with SW-620 colon, 92.2%. Also, the growth was 54.3% with MCF7 breast, 99.8% with HCT-116 colon, 97.3% with HCC-2998 colon and 96.9% with KM12 colon.

Consider `NC(N)=Nc1ccc(Oc2cccc(NC(N)=Nc3ccc(Cl)c(C(F)(F)F)c3)c2)cn1`, for which the growth in the assay with SR leukemia was -16.4% (active); in the assay with RPMI-8226 leukemia, 27.9%; with OVCAR-5 ovarian, 41.8%; in the assay with OVCAR-4 ovarian, 52.7%; in the assay with SK-OV-3 ovarian, 48.3%; in the assay on IGROV1 ovarian, -19.7% (active). For the same compound, the growth with HS 578T breast is 33.2%; in the assay on NCI/ADR-RES ovarian, 95.4%; in the assay on T-47D breast, 32.9%; in the assay with BT-549 breast, 60.4%; in the assay on MDA-MB-435 melanoma, 46.4%; in the assay with SW-620 colon it was 38.5%. Also, the growth with MCF7 breast is 20.2%; with HCT-116 colon, 15.8%; with HCC-2998 colon, 62.6%; in the assay with KM12 colon, 24.7%.

As for `COc1ccc([C@@H]2c3[nH]c4ccccc4c3C[C@H]3C(=O)N(C4CCN(CC5CCCCC5)CC4)CC(=O)N23)c(OC)c1`, the growth with SR leukemia was 25.9%; in the assay on OVCAR-8 ovarian, 82.2%; in the assay on OVCAR-5 ovarian, 94.1%; with OVCAR-4 ovarian, 70.5%; with SK-OV-3 ovarian, 86.2%; with IGROV1 ovarian, 60%. Also, the growth in the assay on OVCAR-3 ovarian is 74.9%; in the assay on HS 578T breast, 68.9%; in the assay on NCI/ADR-RES ovarian it was 76.7%; in the assay with T-47D breast it was 101%; in the assay on BT-549 breast, 80.3%; with MDA-MB-435 melanoma, 73.6%. For the same compound, the growth with SW-620 colon is 80.1%; in the assay on MCF7 breast, 42.6%; with HCT-116 colon, 50%; in the assay on HCC-2998 colon, 78.6%; in the assay on KM12 colon, 82.3%.

In the case of `CCn1c(SCC(=O)Nc2cccc(C(=O)/C=C/c3ccc(C)cc3)c2)nc2ccccc2c1=O`, the growth was 56.4% in the assay with SR leukemia; 7.2% (active) in the assay on RPMI-8226 leukemia; 97.6% in the assay on OVCAR-5 ovarian; 80% with OVCAR-4 ovarian; 110% with SK-OV-3 ovarian; 77.1% in the assay on IGROV1 ovarian. In addition, the growth was 101% in the assay with HS 578T breast; 91% in the assay with NCI/ADR-RES ovarian; 70.7% in the assay with T-47D breast; 93.3% in the assay on BT-549 breast; 75.4% with MDA-MB-435 melanoma; 51.4% with SW-620 colon. In addition, the growth in the assay with MCF7 breast was 19.7%; in the assay on HCT-116 colon, 10.8%; in the assay on HCC-2998 colon it was 78.7%; in the assay with KM12 colon it was 77.4%.
